The text below walks through data of PubChem BioAssay (NCATS).

Assay [1] is described as follows: qHTS Assay for Identification of Small Molecule Agonists for Hypoxia Response Element Signaling Pathway (AID 914; active = well fitted activation curve with a large enough effect in the signal ratio, with a control signal flat, not every such curve was filed as active; the % refers to the signal ratio; also: % of control where 0% means no effect). To be noted: ME-180 (cervical carcinoma) HRE-bla reporter, beta-lactamase ratio, CoCl2, 17 h; activation: stronger effect = higher value. A digest of the protocol: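 In Opti-MEM containing 0.5% dialyzed FBS and 10 mM HEPES, ME-180 HRE-bla cells received a compound titration and EC50 CoCl2. They were incubated 17 hours, then CCF4-loaded 2.5 hours at room temperature before ratio reading.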
On the technique in general: Quantitative high-throughput screening tests each substance at several concentrations.

Assay [2] in a line: S16 Schwann cell PMP22 intronic element firefly luciferase assay (AID 624032).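 Also: plate controls were DMSO for no effect and PTC124 positive control mean for full effect; nearly all actives have a fitted effect of over 30% in size.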 The procedure, abridged: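 Rat S16 Schwann cells stably carrying firefly luciferase driven by a PMP22 intronic element, in 10% FBS, treated 24 h at 37 C. ONE-Glo luminescence normalized to PTC124 control and DMSO (0%); curves classed by r2, magnitude and activity.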
Assay [3] can be described thus: Cell Viability - BJ (AID 421; calls by dose curve;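 also: potency is read from the fitted curve at half-maximal effect; cells exposed to compound for 40 hours at 37 °C before readout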). The following applies: BJ fibroblast viability, qHTS. The procedure, abridged:
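Normal human BJ foreskin fibroblasts, 1500/well in complete medium, treated 40 hr at 37 °C. Cellular ATP by CellTiter-Glo luminescence; normalized to DMSO and 100 uM tamoxifen, AC50 from Hill fit.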

A short description of assay [4]: Cell Viability - Jurkat (AID 426;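 active = dose-dependent loss of cell ATP signal giving a full or clear fitted curve, ranked by lower potency value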; also: potency is read from the fitted curve at half-maximal effect). The following applies: qHTS. A digest of the protocol:
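Luminescent ATP read-out (CellTiter-Glo, 20 min at room temperature) after 40 hr compound exposure at 37 °C of Jurkat E6-1 cells, 5000/well. Decreased ATP taken as cytotoxicity; AC50 from standard Hill equation.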

Assay [5] in a line: Cell Viability - Hek293 (AID 427;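 active = compounds whose dose-response curve shows a full or clear partial loss of cell viability, called from curve shape rather than a numeric limit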;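 also: potency is read from the fitted curve at half-maximal effect; cells exposed to compound for 40 hours at 37 °C before reading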). To be noted: qHTS. A digest of the protocol: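 HEK293 cells in complete medium were exposed to compound for 40 hr at 37 °C, then cellular ATP was read by CellTiter-Glo luminescence. Data were normalized to DMSO (basal) and 100 uM tamoxifen (100% inhibition), and AC50 came from Hill fits.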
Assay [6] in a line: Cell Viability - HepG2 (AID 433; calls by dose curve;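 also: potency is read from the fitted curve at half-maximal effect; potency for ATP loss meaning cytotoxicity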). To be noted: qHTS. A digest of the protocol: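 Read-out is luciferase-based quantitation of cellular ATP as a measure of viable HepG2 cells after 40 h treatment at 37 °C. Signal decrease is scaled between DMSO-only and 100 uM tamoxifen controls, with AC50 fitted by the Hill equation.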
Assay [7] in a line: Cell Viability - MRC5 (AID 434; calls by dose curve;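 also: potency is read from the fitted curve at half-maximal effect; potency reflects cytotoxicity seen as loss of intracellular ATP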). To be noted: MRC5 lung fibroblast viability, qHTS. A digest of the protocol: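 ATP luminescence read-out (CellTiter-Glo, 20 min RT) after 40 hr, 37 °C compound exposure of 1500 MRC5 cells/well. Data normalized to DMSO (basal) and 100 uM tamoxifen (100% inhibition); AC50 from standard Hill equation.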
The nature of assay [8]: Cell Viability - SK-N-SH (AID 435; calls by dose curve; also: potency is read from the fitted curve at half-maximal effect). To be noted: SK-N-SH neuroblastoma cell viability qHTS. The procedure, abridged:
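Luminescent ATP signal served as the viability read-out after 40 hours of compound treatment of human neuroblastoma SK-N-SH cells. Concentration-response data, scaled between DMSO and 100 uM tamoxifen, gave AC50 values by standard Hill modeling.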

Assay [9] is described as follows: Cell Viability - N2a (AID 540).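 Also: plate controls were DMSO alone for no effect and tamoxifen control for full effect; nearly all actives have a fitted effect of over 45% in size.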 To be noted: N2a mouse neuroblastoma cell viability; activity change, negative = cytotoxicity: at 92.2 µM (top of the series). The procedure, abridged: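 N2a mouse neuroblastoma, 1500 cells/well, 5 hr settle; compound 40 hr, 37 °C; CellTiter-Glo 20 min RT; luminescence; Hill-fit AC50.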
Assay [10] can be described thus: Cell Viability - NIH 3T3 (AID 541).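 Also: plate controls were DMSO alone for no effect and tamoxifen positive control for full effect; nearly all actives have a fitted effect of over 25% in size.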 To be noted: NIH 3T3 cell viability, qHTS; activity change, negative = cytotoxicity: at 92.2 µM (top of the series). The procedure, abridged:
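qHTS format; 40 hr compound exposure, 37 °C; CellTiter-Glo luminescence (cellular ATP) read-out after 20 min at RT. Decrease in ATP = cytotoxicity; AC50 from standard Hill fit.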

The nature of assay [11]: Cell Viability - HUV-EC-C (AID 542). Also: % is scaled to controls: 0 for no effect and ±100 for the full control effect; nearly all actives have a fitted effect of over 35% in size. A digest of the protocol:
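Luminescent ATP read-out (CellTiter-Glo, 20 min room temperature) after 40 hr compound treatment of HUV-EC-C cells at 37 °C. Concentration-response data fitted with the standard Hill equation to give AC50; tamoxifen and doxorubicin served as positive controls.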

Assay [12] in a line: Cell Viability - H-4-II-E (AID 543). Also: % is scaled to controls: 0 for no effect and ±100 for the full control effect; nearly all actives have a fitted effect of over 35% in size. The procedure, abridged:
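qHTS, rat hepatoma H-4-II-E, 1500 cells/well; 40 hr compound exposure, 37 °C; CellTiter-Glo ATP luminescence after 20 min RT; AC50 by standard Hill fit.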

Assay [13] is described as follows: Cell Viability - SH-SY5Y (AID 544).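 Also: 0% = DMSO alone and -100% = 100 µM tamoxifen; nearly all actives have a fitted effect of over 55% in size.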 The following applies: SH-SY5Y neuroblastoma cell viability; viability change, negative = cytotoxic: at 92.2 µM (top of the series). The procedure, abridged: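 SH-SY5Y, 1500 cells/well, 5 hr pre-incubation 37 °C; cpd 40 hr 37 °C; CellTiter-Glo 20 min RT; luminescence (ATP) read. qHTS concentration-response, Hill fit → AC50. Tamoxifen, doxorubicin as positive controls.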

Assay [14] can be described thus: Cell Viability - Mesenchymal (AID 546).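 Also: cells exposed to compound for 40 hours before reading; 0% = DMSO only and -100% = 100 µM tamoxifen.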 The following applies: mesenchymal cells viability, qHTS; activity change, negative = cytotoxicity: at 91.7 µM (top of the series). A digest of the protocol:
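Human renal mesenchymal cells (glomerulus-derived), 1000 cells/well, 5 hr 37 °C pre-incubation; compound 40 hr, 37 °C; CellTiter-Glo, 20 min RT; luminescence; AC50 via Hill equation.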

The target in assay [15] is Estrogen receptor (Homo sapiens) (UniProt P03372). The experiment in a line: qHTS assay for small molecule antagonists of estrogen receptor alpha signaling (AID 588513; active = well fitted curve in the direction sought with a large enough effect in the signal ratio, with a control signal flat, not every such curve was filed as active; the % refers to the signal ratio; also: % is scaled to controls: 0 for no effect and ±100 for the full control effect). The procedure, abridged:
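Fluorescence from CCF4 substrate after 2 h at room temperature gave reporter activity; cells had been exposed to compound and 0.5nM 17-beta-estradiol for 18 h at 37 C. Hill-equation fitting yielded IC50 and maximal response.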

In assay [16] the target is Glucocorticoid receptor (Homo sapiens) (UniProt P04150). Nature of the assay: qHTS assay for small molecule agonists of glucocorticoid receptor signaling (AID 588532; active = well fitted curve in the direction sought with a large enough effect in the signal ratio, with a control signal flat; the % refers to the signal ratio;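 also: 100% = dexamethasone at 0.1 µM and 0% = DMSO only wells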). To be noted: HeLa MMTV-bla, beta-lactamase ratio, agonist, 18 h; stronger effect = higher value; percent of dexamethasone control, DMSO zero. A digest of the protocol:
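MMTV-bla HeLa beta-lactamase reporter cells in 1% charcoal/dextran FBS medium, compounds up to 92 uM for 18 h at 37 C, CCF4 readout; normalized to 0.1 uM dexamethasone (100%), EC50 and efficacy from Hill fits.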

The target is the same in assay [17]. The experiment in a line: qHTS assay for small molecule antagonists of glucocorticoid receptor signaling (AID 588533; active = well fitted inhibition curve with a large enough effect in the signal ratio, with a control signal flat, not every such curve was filed as active; the % refers to the signal ratio;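 also: cells stimulated with 2 nM dexamethasone as agonist; potency is read from the fitted curve at half-maximal effect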). The procedure, abridged:
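Antagonist-mode qHTS: compound titrations added to GRE-bla HeLa cells, then dexamethasone 2 nM final; 18 h, 37 C. CCF4 FRET fluorescence normalized to dexamethasone and DMSO; IC50 from Hill fit.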

The target of assay [18] is Voltage-gated inwardly rectifying potassium channel KCNH2 (Homo sapiens) (UniProt Q12809). The experiment in a line: qHTS Assay for Small Molecule Inhibitors of the Human hERG Channel Activity (AID 588834).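 Also: top concentration of the series differs between compounds; % is scaled to controls: 0 for no effect and ±100 for the full control effect; lower thallium flux fluorescence means stronger hERG block; nearly all actives have a fitted effect of over 50% in size.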 A digest of the protocol:
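Step 1: BacMam hERG transduction of U2OS, 4 hrs RT. Step 2: overnight 37 °C, plate 2000 cells/well, 4 hr. Step 3: FluxOR load, compound 10 min, stimulate, read fluorescence.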

The nature of assay [19]: qHTS assay for small molecule activators of the p53 signaling pathway (AID 651743; active = well fitted activation curve with a large enough effect in the signal ratio, not every such curve was filed as active; the % refers to the signal ratio; also: % of control where 0% means no effect). To be noted: HCT-116 p53RE-bla, beta-lactamase FRET ratio, 16 h; activation: stronger effect = higher value. The procedure, abridged:
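Reporter: beta-lactamase driven by p53 response elements, stably integrated in HCT-116 cells. Cells seeded at 4,000/well, 5 h preincubation, compound (DMSO) 16 h at 37 C; B/G FRET substrate 2 h RT; fluorescence intensity read.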

The nature of assay [20]: qHTS assay for small molecule activators of the nuclear factor-kappa B (NF-kB) signaling pathway (AID 651749; active = well fitted activation curve with a large enough effect in the signal ratio; the % refers to the signal ratio; also: % of control where 0% means no effect). To be noted: NF-kB-bla ME-180 cells, beta-lactamase FRET ratio, 16 h; stronger effect = higher value. The procedure, abridged: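 NF-kB-bla ME-180 cells, 2,000/well; 23 nL compound or DMSO pinned; 16 hr, 37C/5% CO2; beta-lactamase FRET read-out.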

Each structure is given as a SMILES string. Results filed as inconclusive are left out. Values without a mark were called inactive. Activity calls are given as the source filed them. Unless noted, calls follow the shape of the dose curve; as a rule, active = well fitted curve in the direction sought with a large enough effect; inconclusive = small, poorly fitted or top-dose-only effect, or another doubt; inactive = no such curve, though single readings can be large; an effect the other way counts as inactive or inconclusive. Where only a bound is given, the exact number is not on record here.

Glucocorticoid receptor (Homo sapiens), sequence (P04150 whole entry, looked up): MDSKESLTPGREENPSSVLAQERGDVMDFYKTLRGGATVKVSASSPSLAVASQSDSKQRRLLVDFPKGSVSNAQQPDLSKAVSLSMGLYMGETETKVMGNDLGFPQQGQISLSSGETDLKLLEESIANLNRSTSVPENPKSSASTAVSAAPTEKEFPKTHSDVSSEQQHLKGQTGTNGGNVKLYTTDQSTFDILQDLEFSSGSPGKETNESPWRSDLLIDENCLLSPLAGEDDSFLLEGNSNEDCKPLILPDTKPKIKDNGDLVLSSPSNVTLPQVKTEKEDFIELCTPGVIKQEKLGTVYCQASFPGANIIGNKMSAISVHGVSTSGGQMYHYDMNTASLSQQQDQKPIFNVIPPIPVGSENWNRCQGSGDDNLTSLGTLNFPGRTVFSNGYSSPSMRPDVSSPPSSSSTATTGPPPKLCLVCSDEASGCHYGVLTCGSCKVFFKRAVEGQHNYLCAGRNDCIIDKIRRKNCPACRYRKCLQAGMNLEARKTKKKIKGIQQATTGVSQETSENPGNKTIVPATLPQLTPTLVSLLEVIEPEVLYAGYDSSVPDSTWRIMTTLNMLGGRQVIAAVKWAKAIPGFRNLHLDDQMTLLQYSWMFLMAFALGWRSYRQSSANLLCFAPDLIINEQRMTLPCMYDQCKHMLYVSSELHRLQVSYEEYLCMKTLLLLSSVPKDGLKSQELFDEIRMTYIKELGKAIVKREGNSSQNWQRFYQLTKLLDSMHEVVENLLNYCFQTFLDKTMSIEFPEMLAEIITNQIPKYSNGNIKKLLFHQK
Voltage-gated inwardly rectifying potassium channel KCNH2 (Homo sapiens), sequence (Q12809 whole entry, looked up): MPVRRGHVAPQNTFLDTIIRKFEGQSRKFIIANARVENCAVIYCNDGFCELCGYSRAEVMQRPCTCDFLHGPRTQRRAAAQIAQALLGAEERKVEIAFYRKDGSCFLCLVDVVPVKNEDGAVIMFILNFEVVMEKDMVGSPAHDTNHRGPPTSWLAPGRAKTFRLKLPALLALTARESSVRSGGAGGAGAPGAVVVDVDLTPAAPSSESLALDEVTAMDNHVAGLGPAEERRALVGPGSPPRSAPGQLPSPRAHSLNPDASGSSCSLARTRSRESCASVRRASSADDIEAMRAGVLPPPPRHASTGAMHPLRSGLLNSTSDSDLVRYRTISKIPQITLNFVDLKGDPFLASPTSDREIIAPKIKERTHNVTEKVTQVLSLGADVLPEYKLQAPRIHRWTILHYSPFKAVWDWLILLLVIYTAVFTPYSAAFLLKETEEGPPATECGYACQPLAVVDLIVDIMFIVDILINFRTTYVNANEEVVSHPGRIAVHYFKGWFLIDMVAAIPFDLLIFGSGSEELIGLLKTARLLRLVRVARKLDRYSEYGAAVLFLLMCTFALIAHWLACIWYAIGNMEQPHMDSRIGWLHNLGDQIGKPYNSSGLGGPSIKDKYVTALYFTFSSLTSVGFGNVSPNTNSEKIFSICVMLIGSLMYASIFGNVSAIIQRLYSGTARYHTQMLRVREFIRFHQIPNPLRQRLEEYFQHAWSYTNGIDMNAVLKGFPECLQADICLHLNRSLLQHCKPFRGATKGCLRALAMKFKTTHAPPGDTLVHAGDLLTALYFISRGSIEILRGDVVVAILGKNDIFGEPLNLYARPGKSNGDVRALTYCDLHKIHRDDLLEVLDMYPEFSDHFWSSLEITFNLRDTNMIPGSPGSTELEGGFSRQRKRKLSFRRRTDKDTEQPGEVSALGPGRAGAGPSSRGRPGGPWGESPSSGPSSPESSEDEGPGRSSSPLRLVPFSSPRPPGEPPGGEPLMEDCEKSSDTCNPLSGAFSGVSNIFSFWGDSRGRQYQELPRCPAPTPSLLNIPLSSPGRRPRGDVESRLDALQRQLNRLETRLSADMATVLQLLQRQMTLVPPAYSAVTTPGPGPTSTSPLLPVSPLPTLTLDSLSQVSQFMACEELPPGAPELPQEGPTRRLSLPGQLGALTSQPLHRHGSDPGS
Estrogen receptor (Homo sapiens), sequence (P03372 whole entry, looked up): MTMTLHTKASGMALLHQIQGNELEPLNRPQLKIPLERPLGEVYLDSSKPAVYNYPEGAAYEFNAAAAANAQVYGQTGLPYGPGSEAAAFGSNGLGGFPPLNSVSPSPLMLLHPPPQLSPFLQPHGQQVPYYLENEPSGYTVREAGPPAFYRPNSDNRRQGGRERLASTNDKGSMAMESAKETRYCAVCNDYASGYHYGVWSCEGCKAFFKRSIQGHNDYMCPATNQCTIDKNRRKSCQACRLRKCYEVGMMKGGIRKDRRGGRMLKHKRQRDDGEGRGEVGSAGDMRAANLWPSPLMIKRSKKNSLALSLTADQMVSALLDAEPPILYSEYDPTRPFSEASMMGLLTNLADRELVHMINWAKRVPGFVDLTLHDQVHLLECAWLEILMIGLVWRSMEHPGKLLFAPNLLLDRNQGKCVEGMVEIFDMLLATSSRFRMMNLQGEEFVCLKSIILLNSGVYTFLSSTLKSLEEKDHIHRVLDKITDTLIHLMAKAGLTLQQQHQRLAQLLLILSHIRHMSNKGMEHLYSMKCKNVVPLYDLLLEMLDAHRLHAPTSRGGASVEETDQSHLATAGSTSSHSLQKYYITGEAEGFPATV

For `NS(=O)(=O)c1cc2c(cc1Cl)N[C@H](Cc1ccccc1)NS2(=O)=O`, the activation in assay [1] is 4.65%. Also, the Potency result in assay [2] is “inactive”.
On to `O=C(O)c1cc(N=Nc2ccc([N+](=O)[O-])cc2)ccc1O`, for which the Potency in assay [3], in assay [4], in assay [5], in [6], in assay [7] and in [8] was greater than 92 µM throughout. The Potency in assay [17] is 10 µM (active). Moreover, the activity change, negative = cytotoxicity in assay [9] was -5.65%; in assay [10], -24.1%. Besides, the Potency result in assay [11], in assay [12], in [13], in assay [14] and in assay [18] was “inactive” in each case. In assay [15], the result was inactive. Moreover, the activation in [16] is -18.2%; in assay [19], -5.24%; in assay [20], -2.01%.
Regarding `Cc1cn([C@H]2C[C@H](N=[N+]=[N-])[C@H](CO)O2)c(=O)[nH]c1=O`, in [2], the Potency result is “inactive”.
